Laboratory results from PubChem BioAssay AID1159580 (chemical genetic matrix, 2015).
Among all 5,500 compounds or so, about 2,000 (36%) were called active. Roughly 18% stayed inconclusive and do not appear here. No stated cut-off is given here; in the data, active means normalized growth mostly below about 0.91 (no sharp cut-off); inconclusive means no clear call, values can overlap the other calls; inactive means mostly above about 0.92. The list shows a part of the results.

Experiment: chemical genetic growth profiling, strain panel (AID 1159580);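 further: tested at 20 µM; growth read once vehicle control cultures reached saturation at 30 °C; 1 = growth at the plate median or of vehicle wells; lower values mean less growth of the strain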
Conditions: growth OD

Measured: normalized growth

CC[C@H]1OC(=O)[C@H](C)[C@@H](O[C@H]2C[C@@](C)(OC)[C@@H](O)[C@H](C)O2)[C@H](C)[C@@H](O[C@@H]2O[C@H](C)C[C@H](N(C)C)[C@H]2O)[C@](C)(O)C[C@@H](C)/C(=N/OCOCCOC)[C@H](C)[C@@H](O)[C@]1(C)O
inactive: S. cerevisiae deletion strains, locus YJR075W, strain HOC1, hits give low values 0.989 | S. cerevisiae deletion strains, locus YKL009W, strain mrt4, hits give low values 1.01 | S. cerevisiae deletion strains, locus YKL068W, hits give low values 1 | S. cerevisiae deletion strains, locus YKL085W, strain MDH1 (second series), hits give low values 1 | S. cerevisiae deletion strains, locus YKL085W, strain MDH1, hits give low values 1 | S. cerevisiae deletion strains, locus YKL160W, strain elf1, hits give low values 1.02 | S. cerevisiae deletion strains, locus YKL190W, strain CNB1, hits give low values 1 | S. cerevisiae deletion strains, locus YKR001C, strain vps1, hits give low values 1.01 | S. cerevisiae deletion strains, locus YKR026C, strain gcn3, hits give low values 1 | S. cerevisiae deletion strains, locus YKR091W, strain srl3, hits give low values 1 | S. cerevisiae deletion strains, locus YLL001W, strain dnm1, hits give low values 1.02 | S. cerevisiae deletion strains, locus YLL026W, hits give low values 1.01 | S. cerevisiae deletion strains, locus YLL041C, strain sdh2, hits give low values 1.01 | S. cerevisiae deletion strains, locus YLR027C, strain aat2, hits give low values 1.01 | S. cerevisiae deletion strains, locus YLR039C, strain RIC1, hits give low values 0.968 | S. cerevisiae deletion strains, locus YLR058C, strain SHM2, hits give low values 0.998 | S. cerevisiae deletion strains, locus YLR102C, strain apc9, hits give low values 0.989 | S. cerevisiae deletion strains, locus YLR113W, strain HOG1, hits give low values 0.967 | S. cerevisiae deletion strains, locus YLR221C, strain rsa3, hits give low values 1.01 | S. cerevisiae deletion strains, locus YLR258W, strain gsy2, hits give low values 1.02 | S. cerevisiae deletion strains, locus YLR262C, strain YPT6 (second series), hits give low values 0.989 | S. cerevisiae deletion strains, locus YLR262C, strain YPT6, hits give low values 0.997 | S. cerevisiae deletion strains, locus YLR268W, strain sec22, hits give low values 1.03 | S. cerevisiae deletion strains, locus YLR320W, strain mms22, hits give low values 0.993 | S. cerevisiae deletion strains, locus YLR330W, strain CHS5, hits give low values 1.01 | S. cerevisiae deletion strains, locus YLR342W, strain FKS1 (second series), hits give low values 1.01 | S. cerevisiae deletion strains, locus YLR342W, strain FKS1, hits give low values 1.02 | S. cerevisiae deletion strains, locus YLR357W, strain rsc2, hits give low values 1.05 | S. cerevisiae deletion strains, locus YLR370C, strain arc18, hits give low values 1.01 | S. cerevisiae deletion strains, locus YLR371W, strain rom2, hits give low values 0.972 | S. cerevisiae deletion strains, locus YLR418C, strain cdc73, hits give low values 1.03 | S. cerevisiae deletion strains, locus YML016C, strain PPZ1, hits give low values 1.01 | S. cerevisiae deletion strains, locus YML032C, strain rad52, hits give low values 1.01 | S. cerevisiae deletion strains, locus YML120C, strain ndi1, hits give low values 1.01 | S. cerevisiae deletion strains, locus YML124C, strain tub3, hits give low values 0.999 | S. cerevisiae deletion strains, locus YMR058W, strain fet3, hits give low values 1.01 | S. cerevisiae deletion strains, locus YMR078C, strain ctf18, hits give low values 1.01 | S. cerevisiae deletion strains, locus YMR125W, strain sto1, hits give low values 1.01 | S. cerevisiae deletion strains, locus YMR129W, hits give low values 1.02 | S. cerevisiae deletion strains, locus YMR205C, strain PFK2, hits give low values 0.99 | S. cerevisiae deletion strains, locus YMR223W, strain ubp8, hits give low values 1.03 | S. cerevisiae deletion strains, locus YMR231W, strain pep5, hits give low values 1.01 | S. cerevisiae deletion strains, locus YMR307W, strain GAS1, hits give low values 1.02 | S. cerevisiae deletion strains, locus YNL067W, strain RPL9B, hits give low values 0.986 | S. cerevisiae deletion strains, locus YNL071W, strain lat1, hits give low values 0.955 | S. cerevisiae deletion strains, locus YNL183C, strain NPR1, hits give low values 0.937 | S. cerevisiae deletion strains, locus YNL209W, strain ssb2, hits give low values 1.01 | S. cerevisiae deletion strains, locus YNL233W, strain BNI4, hits give low values 0.977 | S. cerevisiae deletion strains, locus YNL248C, strain rpa49, hits give low values 1.03 | S. cerevisiae deletion strains, locus YNL250W, strain rad50, hits give low values 1.05 | S. cerevisiae deletion strains, locus YNL271C, strain bni1, hits give low values 1.01 | S. cerevisiae deletion strains, locus YNL298W, strain CLA4, hits give low values 1.02 | S. cerevisiae deletion strains, locus YNL307C, strain MCK1, hits give low values 1 | S. cerevisiae deletion strains, locus YNL322C, strain KRE1 (second series), hits give low values 1.01 | S. cerevisiae deletion strains, locus YNR049C, strain mso1, hits give low values 1.01 | S. cerevisiae deletion strains, locus YNR052C, strain pop2, hits give low values 1 | S. cerevisiae deletion strains, locus YOL006C, strain TOP1, hits give low values 0.92 | S. cerevisiae deletion strains, locus YOL012C, strain htz1 1.11 | S. cerevisiae deletion strains, locus YOL147C, strain pex11, hits give low values 1.01 | S. cerevisiae deletion strains, locus YOR001W, strain rrp6, hits give low values 1.01 | S. cerevisiae deletion strains, locus YOR061W, strain CKA2, hits give low values 1 | S. cerevisiae deletion strains, locus YOR069W, strain VPS5, hits give low values 1.01 | S. cerevisiae deletion strains, locus YOR070C, strain gyp1, hits give low values 1 | S. cerevisiae deletion strains, locus YOR080W, strain dia2, hits give low values 1.02 | S. cerevisiae deletion strains, locus YOR083W, strain WHI5, hits give low values 1.02 | S. cerevisiae deletion strains, locus YOR106W, strain vam3, hits give low values 1.03 | S. cerevisiae deletion strains, locus YOR136W, strain idh2, hits give low values 1.02 | S. cerevisiae deletion strains, locus YOR144C, strain elg1, hits give low values 1 | S. cerevisiae deletion strains, locus YOR184W, strain ser1, hits give low values 1.01 | S. cerevisiae deletion strains, locus YOR231W, strain MKK1, hits give low values 0.988 | S. cerevisiae deletion strains, locus YOR265W, strain rbl2, hits give low values 1.01 | S. cerevisiae deletion strains, locus YOR270C, strain vph1, hits give low values 1.01 | S. cerevisiae deletion strains, locus YOR290C, strain snf2, hits give low values 1.01 | S. cerevisiae deletion strains, locus YOR316C, strain cot1, hits give low values 0.994 | S. cerevisiae deletion strains, locus YPL051W, strain arl3, hits give low values 1.01 | S. cerevisiae deletion strains, locus YPL055C, strain LGE1, hits give low values 0.988 | S. cerevisiae deletion strains, locus YPL078C, strain atp4, hits give low values 1.01 | S. cerevisiae deletion strains, locus YPL106C, strain sse1, hits give low values 1.04 | S. cerevisiae deletion strains, locus YPL240C, strain hsp82, hits give low values 1.01 | S. cerevisiae deletion strains, locus YPL241C, strain CIN2, hits give low values 1 | S. cerevisiae deletion strains, locus YPL256C, strain CLN2, hits give low values 0.994 | S. cerevisiae deletion strains, locus YPR119W, strain clb2, hits give low values 0.989 | S. cerevisiae deletion strains, locus YPR141C, strain kar3, hits give low values 1.01 | S. cerevisiae deletion strains, locus YPR163C, strain tif3, hits give low values 1 | S. cerevisiae deletion strains, locus YPR167C, strain met16, hits give low values 1.01 | S. cerevisiae deletion strains, strain wtn01, hits give low values 1.02 | S. cerevisiae strains, strain wild type, hits give low values 1.01
